Measured potencies and affinities stand elsewhere. Activity calls are given as the source filed them.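 How the source made its calls: active means ATP signal reduced by compound, with fitted active dose under ten times the top valid tested dose; inactive means the rest, compounds that increase ATP levels included.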
Test: cellular ATP toxicity in rat beta cells – cell-based, CellTiter-Glo luminescence, INS-1E, dry powder, cytotoxicity control for beta-cell cytokine protection project, dose response (AID 488864)
Settings: INS-1E rat beta cells, 48 h, no cytokines; series mostly up to 26 µM; activity change, negative = ATP decrease: at the top concentration

Row | SMILES | activity change, negative = ATP decrease
1 | C[C@@H]1CN([C@@H](C)CO)C(=O)c2cccc(NC(=O)Nc3cccc4ccccc34)c2O[C@H]1CN(C)S(C)(=O)=O | 1.3% (inactive)
2 | COc1ccc(S(=O)(=O)N(C)C[C@H]2Oc3c(NC(=O)Nc4cccc5ccccc45)cccc3C(=O)N([C@H](C)CO)C[C@@H]2C)cc1 | 2.53% (inactive)
3 | COc1ccc(S(=O)(=O)N(C)C[C@@H]2Oc3c(NS(=O)(=O)c4ccccc4)cccc3C(=O)N([C@@H](C)CO)C[C@H]2C)cc1 | 5.7% (inactive)
4 | C[C@@H]1CN([C@@H](C)CO)C(=O)c2cccc(NC(=O)Nc3cccc4ccccc34)c2O[C@H]1CN(C)S(=O)(=O)c1ccc2c(n1)N(C)CCO2 | 11.8% (inactive)
5 | COc1ccc(S(=O)(=O)N(C)C[C@@H]2Oc3c(NC(=O)C4CCCCC4)cccc3C(=O)N([C@@H](C)CO)C[C@H]2C)cc1 | 6.29% (inactive)
6 | COc1ccc(S(=O)(=O)N(C)C[C@@H]2Oc3c(NC(=O)Nc4ccc(F)cc4)cccc3C(=O)N([C@H](C)CO)C[C@H]2C)cc1 | 1.45% (inactive)
7 | COc1ccc(NC(=O)Nc2cccc3c2O[C@@H](CN(C)S(=O)(=O)c2ccc(OC)cc2)[C@H](C)CN([C@@H](C)CO)C3=O)cc1 | 4.11% (inactive)
8 | C[C@@H]1CN([C@@H](C)CO)C(=O)c2cccc(NC(=O)Nc3ccc(F)cc3)c2O[C@H]1CN(C)S(=O)(=O)c1ccc(Cl)cc1 | 8.98% (inactive)
9 | C[C@@H]1CN([C@@H](C)CO)C(=O)c2cccc(NC(=O)Nc3ccc(F)cc3)c2O[C@H]1CN(C)S(=O)(=O)c1ccc(F)cc1 | 5.77% (inactive)
10 | Cc1ccc(S(=O)(=O)N(C)C[C@@H]2Oc3c(NC(=O)Nc4ccc(F)cc4)cccc3C(=O)N([C@@H](C)CO)C[C@H]2C)cc1 | 3.29% (inactive)
